Columns and labels:
[1] = target: Serine/threonine-protein kinase MRCK alpha (Homo sapiens) (UniProt Q5VT25); details: at 0.1 µM
[2] = target: Serine/threonine-protein kinase MRCK alpha (Homo sapiens) (UniProt Q5VT25); details: at 1 µM
[3] = target: Serine/threonine-protein kinase MRCK beta (Homo sapiens) (UniProt Q9Y5S2); details: at 0.1 µM
[4] = target: Serine/threonine-protein kinase MRCK beta (Homo sapiens) (UniProt Q9Y5S2); details: at 1 µM
[5] = target: Ribosomal protein S6 kinase alpha-5 (Homo sapiens) (UniProt O75582); details: at 0.1 µM
Chain of Ribosomal protein S6 kinase alpha-5 (Homo sapiens) (O75582 whole entry, looked up): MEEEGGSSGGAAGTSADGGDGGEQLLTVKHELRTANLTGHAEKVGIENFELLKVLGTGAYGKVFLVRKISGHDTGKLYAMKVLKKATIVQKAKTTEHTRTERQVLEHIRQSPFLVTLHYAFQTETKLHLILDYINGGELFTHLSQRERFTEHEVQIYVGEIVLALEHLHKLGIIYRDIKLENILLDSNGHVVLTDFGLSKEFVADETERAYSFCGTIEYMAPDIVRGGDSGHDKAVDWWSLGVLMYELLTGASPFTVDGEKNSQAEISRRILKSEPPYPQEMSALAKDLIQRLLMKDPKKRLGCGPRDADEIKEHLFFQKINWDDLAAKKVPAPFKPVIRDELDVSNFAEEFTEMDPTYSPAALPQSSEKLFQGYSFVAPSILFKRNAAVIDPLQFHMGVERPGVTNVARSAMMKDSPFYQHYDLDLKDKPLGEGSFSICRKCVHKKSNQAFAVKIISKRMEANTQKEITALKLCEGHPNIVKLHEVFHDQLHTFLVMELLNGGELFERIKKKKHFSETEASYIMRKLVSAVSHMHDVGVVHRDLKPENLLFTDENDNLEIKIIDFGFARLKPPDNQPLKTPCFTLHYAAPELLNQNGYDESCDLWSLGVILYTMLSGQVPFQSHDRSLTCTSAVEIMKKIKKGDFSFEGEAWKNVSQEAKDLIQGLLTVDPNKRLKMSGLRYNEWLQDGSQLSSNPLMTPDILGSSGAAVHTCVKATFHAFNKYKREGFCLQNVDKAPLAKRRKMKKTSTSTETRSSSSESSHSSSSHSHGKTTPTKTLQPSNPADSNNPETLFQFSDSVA

[6] = target: Ribosomal protein S6 kinase alpha-5 (Homo sapiens) (UniProt O75582); details: at 1 µM
[7] = target: Ribosomal protein S6 kinase alpha-4 (Homo sapiens) (UniProt O75676); details: at 0.1 µM
Chain of Ribosomal protein S6 kinase alpha-4 (Homo sapiens) (O75676 whole entry, looked up): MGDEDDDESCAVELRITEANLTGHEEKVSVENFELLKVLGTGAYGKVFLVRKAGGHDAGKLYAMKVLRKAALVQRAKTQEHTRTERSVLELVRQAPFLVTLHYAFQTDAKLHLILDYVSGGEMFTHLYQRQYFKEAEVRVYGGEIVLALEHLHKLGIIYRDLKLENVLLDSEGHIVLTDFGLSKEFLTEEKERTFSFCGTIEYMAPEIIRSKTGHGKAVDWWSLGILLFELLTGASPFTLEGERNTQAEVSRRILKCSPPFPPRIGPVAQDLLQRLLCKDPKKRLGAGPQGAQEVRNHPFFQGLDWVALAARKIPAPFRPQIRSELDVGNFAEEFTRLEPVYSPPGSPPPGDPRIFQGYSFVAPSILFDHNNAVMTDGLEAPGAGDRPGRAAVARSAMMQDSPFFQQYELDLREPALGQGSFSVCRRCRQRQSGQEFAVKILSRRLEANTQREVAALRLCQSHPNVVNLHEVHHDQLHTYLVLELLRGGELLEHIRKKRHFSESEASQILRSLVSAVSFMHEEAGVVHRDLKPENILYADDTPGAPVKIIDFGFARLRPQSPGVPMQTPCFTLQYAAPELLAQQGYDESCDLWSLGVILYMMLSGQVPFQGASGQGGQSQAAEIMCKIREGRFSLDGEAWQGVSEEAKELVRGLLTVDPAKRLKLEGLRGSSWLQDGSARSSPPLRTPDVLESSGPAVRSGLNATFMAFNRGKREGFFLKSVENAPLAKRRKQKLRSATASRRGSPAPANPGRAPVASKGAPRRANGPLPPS

[8] = target: Ribosomal protein S6 kinase alpha-4 (Homo sapiens) (UniProt O75676); details: at 1 µM
[9] = target: Ribosomal protein S6 kinase beta-1 (Homo sapiens) (UniProt P23443); details: at 0.1 µM
Chain of Ribosomal protein S6 kinase beta-1 (Homo sapiens) (P23443 whole entry, looked up): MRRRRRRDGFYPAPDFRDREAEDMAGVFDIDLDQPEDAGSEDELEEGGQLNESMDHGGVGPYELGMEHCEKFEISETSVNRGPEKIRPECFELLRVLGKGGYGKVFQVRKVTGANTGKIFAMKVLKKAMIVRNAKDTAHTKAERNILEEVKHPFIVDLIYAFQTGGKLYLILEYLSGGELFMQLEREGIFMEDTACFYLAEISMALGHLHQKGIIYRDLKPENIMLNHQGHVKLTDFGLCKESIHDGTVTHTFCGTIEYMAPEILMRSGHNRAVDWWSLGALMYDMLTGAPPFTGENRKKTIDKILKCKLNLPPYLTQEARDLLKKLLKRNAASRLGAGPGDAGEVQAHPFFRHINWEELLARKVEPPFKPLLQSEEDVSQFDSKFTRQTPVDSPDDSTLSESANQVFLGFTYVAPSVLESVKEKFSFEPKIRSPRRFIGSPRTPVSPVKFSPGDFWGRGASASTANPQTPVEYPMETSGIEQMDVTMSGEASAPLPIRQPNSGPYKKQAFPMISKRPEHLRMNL

[10] = target: Ribosomal protein S6 kinase beta-1 (Homo sapiens) (UniProt P23443); details: at 1 µM

Chain of Serine/threonine-protein kinase MRCK alpha (Homo sapiens) (Q5VT25 whole entry): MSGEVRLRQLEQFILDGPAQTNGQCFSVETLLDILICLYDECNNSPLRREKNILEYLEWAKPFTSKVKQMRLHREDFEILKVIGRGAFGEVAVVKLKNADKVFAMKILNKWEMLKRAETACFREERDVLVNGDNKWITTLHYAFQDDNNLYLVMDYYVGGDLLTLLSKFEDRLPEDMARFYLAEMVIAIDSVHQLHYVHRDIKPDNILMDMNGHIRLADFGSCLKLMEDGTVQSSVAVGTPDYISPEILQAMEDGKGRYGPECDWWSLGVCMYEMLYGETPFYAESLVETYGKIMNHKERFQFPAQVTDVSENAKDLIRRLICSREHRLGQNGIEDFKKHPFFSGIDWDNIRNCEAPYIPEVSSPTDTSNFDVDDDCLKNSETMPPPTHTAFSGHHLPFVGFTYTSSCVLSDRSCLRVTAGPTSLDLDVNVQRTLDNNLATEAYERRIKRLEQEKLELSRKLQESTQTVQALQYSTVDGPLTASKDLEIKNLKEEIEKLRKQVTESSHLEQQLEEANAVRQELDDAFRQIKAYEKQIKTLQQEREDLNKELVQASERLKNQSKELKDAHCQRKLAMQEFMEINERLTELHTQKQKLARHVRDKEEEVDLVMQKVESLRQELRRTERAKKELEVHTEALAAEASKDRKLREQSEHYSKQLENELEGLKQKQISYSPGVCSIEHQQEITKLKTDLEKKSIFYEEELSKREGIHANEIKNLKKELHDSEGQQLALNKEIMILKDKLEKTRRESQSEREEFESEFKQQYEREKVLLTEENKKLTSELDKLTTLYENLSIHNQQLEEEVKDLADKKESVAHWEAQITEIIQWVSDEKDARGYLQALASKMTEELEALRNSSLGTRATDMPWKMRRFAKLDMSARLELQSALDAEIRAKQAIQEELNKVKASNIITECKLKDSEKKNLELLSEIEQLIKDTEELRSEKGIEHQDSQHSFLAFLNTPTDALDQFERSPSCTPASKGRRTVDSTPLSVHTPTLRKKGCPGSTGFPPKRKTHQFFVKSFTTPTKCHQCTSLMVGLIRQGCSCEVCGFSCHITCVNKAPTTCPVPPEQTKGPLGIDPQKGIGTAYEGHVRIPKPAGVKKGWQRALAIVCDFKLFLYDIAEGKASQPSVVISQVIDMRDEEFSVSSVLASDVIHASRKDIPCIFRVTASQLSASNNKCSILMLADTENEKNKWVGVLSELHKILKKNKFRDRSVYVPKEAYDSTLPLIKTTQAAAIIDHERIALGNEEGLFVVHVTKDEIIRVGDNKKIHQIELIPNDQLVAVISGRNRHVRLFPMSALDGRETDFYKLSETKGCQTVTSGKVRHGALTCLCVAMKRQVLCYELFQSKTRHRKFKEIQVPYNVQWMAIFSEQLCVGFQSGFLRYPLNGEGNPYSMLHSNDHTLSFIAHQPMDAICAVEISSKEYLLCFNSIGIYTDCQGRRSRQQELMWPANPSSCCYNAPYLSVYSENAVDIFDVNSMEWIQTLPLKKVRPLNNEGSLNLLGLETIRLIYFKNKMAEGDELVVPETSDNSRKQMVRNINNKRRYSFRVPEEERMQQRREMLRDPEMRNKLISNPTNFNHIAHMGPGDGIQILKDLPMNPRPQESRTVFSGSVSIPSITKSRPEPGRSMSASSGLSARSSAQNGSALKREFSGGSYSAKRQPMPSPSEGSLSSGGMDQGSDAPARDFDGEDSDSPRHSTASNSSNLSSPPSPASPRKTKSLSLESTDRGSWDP

Row | SMILES | inhibition [1] [%] | inhibition [2] [%] | inhibition [3] [%] | inhibition [4] [%] | inhibition [5] [%] | inhibition [6] [%] | inhibition [7] [%] | inhibition [8] [%] | inhibition [9] [%] | inhibition [10] [%]
1 | Fc1cccc(COc2ccc(Nc3ncnc4sc(-c5cccs5)cc34)cc2Cl)c1 | 1.75 | 2.49 | 1.14 | 1.28 | -5.35 | -7.37 | 1.59 | 1.29 | -0.02 | 0.68
2 | Cc1ccc(C(=O)NC2CCCCC2)cc1-c1ccc(C(=O)NCC2CC2)cc1 | 1.04 | 0.21 | 1.37 | 1.51 | 2.76 | 3.23 | 1.19 | 2.43 | -0.26 | 0.99
3 | CCn1c(-c2nonc2N)nc2cncc(C(=O)N3CC[C@H](N)C3)c21 | 14.5 | 68.7 | 23.1 | 67.2 | 67.9 | 81.4 | 44.5 | 74.3 | 32.9 | 80.3
4 | NC(=O)c1ccc(-c2nc(-c3ccccn3)c(-c3ccc4c(c3)OCO4)[nH]2)cc1 | 0.14 | 2.49 | 1.08 | 0.59 | 1.5 | 1.56 | 2.14 | 4.23 | 1.26 | 2.46
5 | CC1=C(C(=O)Nc2ccc3[nH]ncc3c2)C(c2ccc3ccccc3c2)CC(=O)N1 (stereo not given) | 3.1 | 22.7 | 5.85 | 37.9 | 10.7 | 47.6 | 6.16 | 34.1 | 2.41 | 21.4
6 | COc1cc2ncn(-c3cc(O[C@@H](C)c4ccccc4Cl)c(C(N)=O)s3)c2cc1OC | 1.42 | 0.91 | 0.43 | 3.35 | 11.4 | 11.6 | 4.79 | 5.46 | 0.94 | 2.16
7 | COc1ccc(-c2nn3ncccc3c2-c2ccnc(Nc3ccc(Cl)c(C(F)(F)F)c3)n2)cc1 | -0.16 | 3.43 | -1.37 | 0.06 | 1.49 | 1.69 | 0.22 | 2.02 | 0.17 | 2.22
8 | CN1CCC(C(=O)Nc2n[nH]c3nnc(-c4ccccc4)cc23)CC1 | 0.2 | 2.63 | -0.23 | 0.78 | -1.68 | -1.22 | 2.89 | 4.31 | 1.63 | 2.47
9 | CN(C)c1cc2c(Nc3ccc4nc(Cc5ccccc5)[nH]c4c3)ncnc2cn1 | -0.16 | 1.32 | 0.33 | 0.93 | 4.14 | 4.53 | 1.93 | 2.96 | 2.15 | 4.96
10 | COc1cc2ncn(-c3cc(OCc4ccccc4Cl)c(C(N)=O)s3)c2cc1OC | -0.28 | 2.18 | 0.86 | 1.67 | -5.34 | -5.25 | 0.79 | 3.02 | 0.47 | 0.64
11 | O=C1NC(=O)C(c2ccccc2Cl)=C1Nc1cccc(O)c1 | 0.28 | -0.35 | 1.4 | 3.99 | 2.66 | 5.41 | 1.39 | 3.42 | 1.47 | 0.61
12 | N#Cc1c(NC(=O)c2cccc3ccccc23)sc2c1CCCC2 | -0.22 | -0.12 | 0.93 | 1.57 | 7.78 | 6.93 | 1.95 | 2.56 | 1.14 | 2.63
13 | COc1ccc2cc(-c3c(-c4ccncc4)nc(-c4ccc([S+](C)[O-])cc4)n3C)ccc2c1 (stereo not given) | 0.19 | 1.36 | 0.92 | 1.62 | 3.04 | 1.94 | 1.31 | 4.13 | 2.56 | 2.88
14 | COc1ccc(-c2coc3ncnc(N)c23)cc1 | 0.52 | -0.11 | 1.16 | 1.93 | 9.6 | 8.17 | 1.64 | 3.84 | 1.77 | 2.26
15 | COc1cccc(-n2ncc3c(N/N=C/c4cccc(F)c4)ncnc32)c1 | 0.1 | -0.68 | 1.2 | 0.38 | 0.41 | -0.25 | 2.4 | 2.89 | 0.65 | 2.01
16 | CCn1c(-c2nonc2N)nc2c(N3CCCC3)nccc21 | -0.27 | 5.42 | -0.1 | 2.55 | -0.19 | 11.2 | -0.68 | 3.67 | -0.49 | 8.23
17 | CS(=O)(=O)CCN(CC#N)Cc1ccc(-c2ccc3ncnc(Nc4ccc(OCc5cccc(F)c5)c(Cl)c4)c3c2)o1 | -0.15 | -1.53 | -0.05 | -0.09 | 0.54 | -1.33 | 1.06 | 1.76 | 0.1 | 0.27

Row | SMILES | inhibition [1] [%] | inhibition [2] [%] | inhibition [3] [%] | inhibition [4] [%] | inhibition [5] [%] | inhibition [6] [%] | inhibition [7] [%] | inhibition [8] [%] | inhibition [9] [%] | inhibition [10] [%]
18 | CS(=O)(=O)CCNCc1ccc(-c2ccc3ncnc(Nc4ccc(OCc5ccccc5)c(Cl)c4)c3c2)o1 | -0.63 | -1.47 | 0.86 | 0.8 | -7.35 | -6.84 | 0.04 | 1.73 | 0.22 | 2.03
19 | O=C1NC(=O)C(c2ccc(Cl)cc2)=C1Nc1ccc(Cl)c(C(=O)O)c1 | -0.29 | -0.46 | 0.31 | -0.42 | -1.75 | -1.95 | -2.17 | -1.54 | -1.54 | -1.25
20 | Cn1cc(C=C2C(=O)Nc3cccnc32)c2ccccc21 | 0.96 | 0.55 | 1.17 | 0.99 | 2.12 | 3.29 | 2.56 | 10.1 | 1.61 | 3.78
21 | NCc1ccc(-c2nc(-c3ccc(Cl)c(O)c3)c(-c3ccncc3)[nH]2)cc1 | 0.67 | -0.06 | -1.19 | 1.3 | 0.16 | 2.56 | -0.59 | 2.82 | 0.03 | 0.71
22 | CCn1c(-c2nonc2N)nc2c(C#CC(C)(C)O)nc(OC[C@@H](N)c3ccccc3)cc21 | 12 | 48.2 | 11.1 | 48.5 | -5.71 | 8.99 | 1.92 | 19.7 | 5.44 | 36
23 | O=C1NC(=O)C(c2cccc(Cl)c2)=C1Nc1ccc(O)c(Cl)c1 | 0.28 | 3.73 | 1.27 | 2.02 | 0.69 | 2.04 | 0.07 | 3.61 | 0.45 | 0.8
24 | CNC(=O)c1cncc(/C=C/c2c(Cl)cccc2Cl)c1 | 4.22 | 1.78 | 0.12 | 0.52 | 0.58 | 1.1 | 2.15 | 3.75 | 1.85 | 2.12
25 | CC1=C(C(=O)Nc2ccc3[nH]ncc3c2)C(c2ccc(Cl)c(Cl)c2)CC(=O)N1 (stereo not given) | 1.51 | 20.1 | 5.81 | 35 | 10.3 | 46.4 | 7.4 | 39.1 | 3.83 | 25.2
26 | CCCN1CCC=C(c2ccc(Nc3nc(Nc4ccccc4C(N)=O)c4cc[nH]c4n3)c(C)c2)C1 | 5.2 | 9.75 | 0.66 | 4.44 | 4.46 | 6.4 | 1.37 | 5.28 | 0.98 | 6.39
27 | CCN1CCC(CC(=O)Nc2n[nH]c3nc(-c4cccs4)c(Br)cc23)CC1 | -1 | -0.59 | 0.24 | 0.47 | -2.28 | 0.61 | -2.08 | -1.67 | -1.91 | 0.59
28 | COc1cc(C=NNc2ncnc3c2cnn3-c2ccccc2)ccc1O | 0.09 | 3.38 | 1.02 | 2.48 | -3.81 | -1.13 | 1.6 | 4.55 | 2.72 | 10.3
29 | Cc1nnc(-c2ccc(C)c(-c3ccc(C(=O)Nc4cccc(C#N)c4)cc3)c2)o1 | 0.21 | 2.76 | -0.92 | -0.91 | 1.21 | 1.62 | 0.19 | 2.28 | 1.45 | 1.91
30 | COc1cc2c(cc1Nc1nc(N3CCc4ccccc43)c3cc[nH]c3n1)N(C(=O)CN(C)C)CC2 | 1 | -1.14 | 0.86 | 1.27 | 4.25 | 4.71 | 0.65 | 1.75 | 1.59 | 0.46
31 | Cc1ccc(NC(=O)c2ccnc(N3CCCC3)c2)cc1-c1ccc(C(=O)NCC2CC2)cc1 | 1.01 | -0.76 | 1.8 | 2.5 | 2.8 | 2.72 | 3.43 | 8.63 | 1.53 | 2.76
32 | Nc1nc(-c2ccccn2)c(-c2ccc3ncccc3n2)s1 | 0.29 | -0.21 | -1.45 | 0.91 | 2.65 | 4.51 | 1.3 | 3.24 | 0.7 | 1.17
33 | CCn1c(-c2nonc2N)nc2cnc(Oc3cccc(NC(=O)c4ccc(OCCN5CCOCC5)cc4)c3)cc21 | 6.6 | 42.3 | 17.8 | 59 | 66.8 | 78.1 | 56.7 | 76.7 | 84.6 | 93
34 | CCc1cccc(NC(=O)Nc2ccc(Oc3ccc4nc(NC(=O)OC)[nH]c4c3)cc2)c1 | 1.75 | 2.04 | 0.03 | 0.65 | -4.58 | -1.65 | 1.22 | 1.3 | 4.31 | 5.19
